For 17 molecules, outcome and Potency results are on record in PubChem BioAssay (NCATS).

The target of assay [1] is ATP-dependent 6-phosphofructokinase (Trypanosoma brucei brucei) (UniProt O15648). Description: qHTS Assay to Find Inhibitors of T. brucei phosphofructokinase: hit validation (AID 492961).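 Further: luminescence reports ADP formed as PFK phosphorylates fructose-6-phosphate with ATP.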 The conditions noted are these: T. brucei PFK, ADP-Glo luminescence; series mostly up to 51.4 µM. The gist of the method: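 Reaction: 0.1 M triethanolamine pH 8.0, 5 mM MgCl2, F6P 0.5 mM, ATP 0.1 mM, PFK 1.25 nM, 45 min RT. Read-out: ADP-Glo luminescence. Analysis: concentration-response fits, classed by r2 and efficacy.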
ATP-dependent 6-phosphofructokinase (Trypanosoma brucei brucei), sequence (O15648 whole entry, looked up): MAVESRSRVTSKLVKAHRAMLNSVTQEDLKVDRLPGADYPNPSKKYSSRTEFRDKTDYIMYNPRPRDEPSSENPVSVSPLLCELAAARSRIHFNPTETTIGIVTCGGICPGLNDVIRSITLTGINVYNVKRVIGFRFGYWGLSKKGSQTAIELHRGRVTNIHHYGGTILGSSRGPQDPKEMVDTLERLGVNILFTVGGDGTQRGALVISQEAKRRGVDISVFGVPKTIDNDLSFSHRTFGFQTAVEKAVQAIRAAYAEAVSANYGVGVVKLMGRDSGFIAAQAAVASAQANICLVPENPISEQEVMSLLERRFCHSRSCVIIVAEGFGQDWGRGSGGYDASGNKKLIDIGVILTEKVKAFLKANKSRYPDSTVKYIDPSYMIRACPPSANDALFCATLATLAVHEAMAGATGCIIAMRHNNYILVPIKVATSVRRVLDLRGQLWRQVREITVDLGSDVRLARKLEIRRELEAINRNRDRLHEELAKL
On the technique in general: Quantitative high-throughput screening tests each substance at several concentrations.

Assay [2] has as its system CP192. In words: qHTS profiling for inhibitors of Plasmodium falciparum proliferation (AID 504749). Further: nearly all actives have a fitted effect of over 60% in size. The conditions noted are these: P. falciparum in erythrocytes, SYBR Green DNA, 72 h; series mostly up to 28.7 µM. Put shortly: (§1)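 Fluorescence of SYBR Green-bound parasite DNA, read at 485/535 nm, served as the growth measure. Infected erythrocytes were cultured with compound 72 h; artemisinin (0.29 uM) and DMSO wells defined the normalization range.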

Assay [3] deals with CP201. Described as above. Particulars: P. falciparum in erythrocytes, SYBR Green DNA, 72 h; series mostly up to 28.7 µM. The gist of the method: as §1
For assay [4], the system named is CP211. Described as above. Particulars: P. falciparum in erythrocytes, SYBR Green DNA, 72 h; series mostly up to 28.7 µM. Put shortly: as §1
Assay [5] relates to CP215. Described as above. Particulars: P. falciparum in erythrocytes, SYBR Green DNA, 72 h; series mostly up to 28.7 µM. The gist of the method:
as §1

For assay [6], the system named is CP268. Described as above. The conditions noted are these: P. falciparum in erythrocytes, SYBR Green DNA, 72 h; series mostly up to 28.7 µM. Put shortly:
as §1

Assay [7] concerns CP269. The assay is described as above. The conditions noted are these: P. falciparum in erythrocytes, SYBR Green DNA, 72 h; series mostly up to 28.7 µM. Put shortly: as §1
Assay [8] deals with CP291. Described as above. Particulars: P. falciparum in erythrocytes, SYBR Green DNA, 72 h; series mostly up to 28.7 µM. The gist of the method: as §1
The test system of assay [9] is CP305. Described as above. The conditions noted are these: P. falciparum in erythrocytes, SYBR Green DNA, 72 h; series mostly up to 28.7 µM. The gist of the method:
as §1

Assay [10] relates to CP315. Described as above. The conditions noted are these: P. falciparum in erythrocytes, SYBR Green DNA, 72 h; series mostly up to 28.7 µM. The gist of the method:
as §1

Assay [11] concerns CP325. Described as above. The conditions noted are these: P. falciparum in erythrocytes, SYBR Green DNA, 72 h; series mostly up to 28.7 µM. The gist of the method:
as §1

For assay [12], the system named is CP329. The description is as above. Particulars: P. falciparum in erythrocytes, SYBR Green DNA, 72 h; series mostly up to 28.7 µM. The gist of the method: as §1
The test system of assay [13] is DIV14. The description is as above. The conditions noted are these: P. falciparum in erythrocytes, SYBR Green DNA, 72 h; series mostly up to 28.7 µM. The gist of the method: as §1
Assay [14] concerns DIV17. Described as above. Particulars: P. falciparum in erythrocytes, SYBR Green DNA, 72 h; series mostly up to 28.7 µM. The gist of the method: as §1
The test system of assay [15] is DIV30. Described as above. The conditions noted are these: P. falciparum in erythrocytes, SYBR Green DNA, 72 h; series mostly up to 28.7 µM. The gist of the method:
as §1

Assay [16] relates to GB4. The assay is described as above. The conditions noted are these: P. falciparum in erythrocytes, SYBR Green DNA, 72 h; series mostly up to 28.7 µM. The gist of the method:
as §1

The subject of assay [17] is JCK. The description is as above. The conditions noted are these: P. falciparum in erythrocytes, SYBR Green DNA, 72 h; series mostly up to 28.7 µM. The gist of the method:
as §1

For assay [18], the system named is PC26. Described as above. Particulars: P. falciparum in erythrocytes, SYBR Green DNA, 72 h; series mostly up to 28.7 µM. The gist of the method:
as §1

Assay [19] has as its target Androgen receptor (Homo sapiens) (UniProt P10275). In words: qHTS assay for small molecule antagonists of androgen receptor signaling (AID 588516; active means well fitted curve in the direction sought with a large enough effect in the signal ratio, with a control signal flat, not every such curve was filed as active; the % refers to the signal ratio). The conditions noted are these: AR-UAS-bla HEK293, beta-lactamase ratio, antagonist mode, 16 h; series mostly up to 76.8 µM. The gist of the method: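 AR-UAS-bla-GripTite HEK 293 cells (2000/well, 5 h at 37 C) received compound titrations, then R1881 at 10 nM final; after 16 h at 37 C, CCF4 dye 2 h RT, beta-lactamase fluorescence read; IC50 from Hill fits.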

Assay [20] has as its target Phospholipid hydroperoxide glutathione peroxidase GPX4 (Homo sapiens) (UniProt P36969). In words: Primary qHTS Assay for Inhibitors of Recombinant Selenoprotein Glutathione Peroxidase 4 (GPX4) (AID 1845192). Further: nearly all actives have a fitted effect of over 65% in size. Further: potency means the concentration at half of the fitted maximal effect. Particulars: recombinant GPX4, GR-coupled NADPH fluorescence, 15 min; series mostly up to 50 µM. Put shortly:
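qHTS, GR-coupled: GPX4 200 nM + cpd 30 min RT → GSH 1 mM, NADPH 0.5 mM, GR 100 nM → CHP 0.5 mM start; fluor 340/450 at t0 and t15 min; no-enzyme wells as control.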

Results filed as inconclusive are left out. The source made the active and inactive calls. Unless noted, the call rests on the fitted dose curve; in most records, active means well fitted curve in the direction sought with a large enough effect; inconclusive means small, poorly fitted or top-dose-only effect, or another doubt; inactive means no such curve, though single readings can be large; an effect the other way counts as inactive or inconclusive. Bridge positions count the residues as written; N and C are the ends. Square brackets hold non-standard residues; d marks the D form. Peptide text beside a SMILES is read from it. * marks the point of attachment. Octanoyl(6-Me) = CCC(C)CCCCC(=O)*; Dab = NCC[CH](N)C(=O)O

Phospholipid hydroperoxide glutathione peroxidase GPX4 (Homo sapiens), sequence (P36969 whole entry, looked up): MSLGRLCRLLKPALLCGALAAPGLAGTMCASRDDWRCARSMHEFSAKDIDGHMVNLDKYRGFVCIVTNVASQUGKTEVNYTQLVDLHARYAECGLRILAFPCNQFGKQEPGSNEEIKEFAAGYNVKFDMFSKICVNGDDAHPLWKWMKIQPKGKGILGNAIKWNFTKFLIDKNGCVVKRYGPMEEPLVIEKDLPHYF
Androgen receptor (Homo sapiens), sequence (P10275 whole entry, looked up): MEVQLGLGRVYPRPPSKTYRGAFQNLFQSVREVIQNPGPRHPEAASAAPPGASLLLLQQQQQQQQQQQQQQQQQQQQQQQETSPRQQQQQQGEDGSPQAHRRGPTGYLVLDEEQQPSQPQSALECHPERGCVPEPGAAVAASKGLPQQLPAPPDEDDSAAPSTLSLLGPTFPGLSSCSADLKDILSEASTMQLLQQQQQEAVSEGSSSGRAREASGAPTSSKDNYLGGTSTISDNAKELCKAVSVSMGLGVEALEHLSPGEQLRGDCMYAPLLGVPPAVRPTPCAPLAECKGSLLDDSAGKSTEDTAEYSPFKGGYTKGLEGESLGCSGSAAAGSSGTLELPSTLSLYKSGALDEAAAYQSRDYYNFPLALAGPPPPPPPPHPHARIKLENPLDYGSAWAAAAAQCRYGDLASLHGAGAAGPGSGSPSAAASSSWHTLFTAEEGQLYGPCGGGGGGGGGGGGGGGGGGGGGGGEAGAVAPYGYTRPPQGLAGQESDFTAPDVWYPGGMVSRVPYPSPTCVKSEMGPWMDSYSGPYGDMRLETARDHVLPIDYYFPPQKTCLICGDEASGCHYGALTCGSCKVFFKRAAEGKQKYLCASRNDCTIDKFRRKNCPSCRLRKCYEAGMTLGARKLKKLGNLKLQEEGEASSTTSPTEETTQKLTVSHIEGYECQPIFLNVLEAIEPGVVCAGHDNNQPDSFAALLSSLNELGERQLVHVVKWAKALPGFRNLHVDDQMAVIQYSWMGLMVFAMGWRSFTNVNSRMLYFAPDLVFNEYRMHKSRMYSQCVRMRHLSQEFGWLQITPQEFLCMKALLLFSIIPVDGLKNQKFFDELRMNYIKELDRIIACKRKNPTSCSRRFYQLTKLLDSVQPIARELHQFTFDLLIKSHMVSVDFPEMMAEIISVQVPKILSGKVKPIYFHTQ

In the case of `CN(C)CCCCCCN(C)C`, the molecule was called inactive in [1]. The Potency entry in [2], in assay [3], in assay [4], in assay [5], in assay [6] and in assay [7] was “inactive” in each case. Further, the Potency entry in [8], in [9], in assay [10], in assay [11], in assay [12] and in [13] was “inactive” throughout. Besides, the Potency entry in assay [14], in assay [15], in [16], in assay [17] and in [18] was “inactive” throughout.

`CC(C)=CCCC(C)CCO` (stereo not drawn): the result in assay [19] was inactive.

Take `NC(=O)C1CCCN1C(=O)C(Cc1cnc[nH]1)NC(=O)C1CCC(=O)N1` (stereo not drawn): the Potency result in assay [20] was “inactive”.

Consider `C[C@H]1O[C@]2(CS1)CN1CCC2CC1`, for which the Potency result in assay [20] is “inactive”.

On to `CCC(C)CCCCC(=O)NC(CCN)C(=O)NC(C(=O)NC(CCN)C(=O)NC1CCNC(=O)C(C(C)O)NC(=O)C(CCN)NC(=O)C(CCN)NC(=O)C(CC(C)C)NC(=O)C(Cc2ccccc2)NC(=O)C(CCN)NC1=O)C(C)O` (stereo not drawn) ({Octanoyl(6-Me)}-[Dab]T[Dab][Dab][Dab]FL[Dab][Dab]T; lactam 4-C; configuration not given here), for which the Potency result in assay [20], in assay [2], in [3], in [4], in [5] and in assay [6] was “inactive” each time. Moreover, the Potency entry in assay [7], in [8], in assay [9], in [10], in assay [11] and in assay [12] was “inactive” in each case. Further, the Potency result in [13], in assay [14], in [15], in assay [16], in assay [17] and in assay [18] was “inactive” in each case.

With `CCCCCCCCCC(=O)OCCN1CCN(CC/C=C2/c3ccccc3Sc3ccc(Cl)cc32)CC1`, the Potency in [20] was 2.24 µM (active).

Turning to `Cc1cnc(C(=O)N[C@H]2CCCCC/C=C/[C@@H]3C[C@@]3(C(=O)NS(=O)(=O)C3CC3)NC(=O)[C@@H]3C[C@@H](Oc4nc5ccccc5c5ccccc45)CN3C2=O)cn1`, the Potency in [20] was 3.98 µM (active).

Consider `Cc1cccc([N+](=O)[O-])c1C`, for which the outcome in assay [19] was inactive.

Turning to `CO[C@@H]1[C@@H](O[C@@H]2O[C@H](C)[C@@H](O[C@H]3C[C@@](C)(O)[C@H](O)[C@H](C)O3)[C@H](N(C)C)[C@H]2O)[C@@H](CC=O)C[C@@H](C)[C@@H](O[C@H]2CC[C@H](N(C)C)[C@@H](C)O2)/C=C/C=C/C[C@H](C)OC(=O)C[C@H]1O`, the Potency entry in [20] is “inactive”.

Consider `C=Cc1ccccc1Cl`, for which, in assay [19], the result was inactive.

Take `c1ccc2c(c1)[nH]c1ccccc12`: in assay [19], the result was inactive.

On to `S=C1NC=NC2N=CNC12` (stereo not drawn), for which the result in assay [1] was inactive. For the same molecule, the Potency result in [17] was “inactive”.

Turning to `COc1ccc2nc(N)sc2c1`, in [19], the result was inactive.

As to `C1OCOCO1`, the molecule was called inactive in [1]. Moreover, the Potency result in assay [2], in assay [3], in assay [4], in assay [5], in assay [6] and in assay [7] was “inactive” throughout. Also, the Potency result in [8], in assay [9], in [10], in assay [11], in assay [12] and in assay [13] was “inactive” each time. Moreover, the Potency entry in assay [14], in [15], in assay [16], in assay [17] and in assay [18] was “inactive” in each case.

As for `C/C=C\c1ccc(OC)cc1`, the result in [1] was inactive. The Potency entry in [2], in assay [3], in assay [4], in [5], in assay [6] and in [7] was “inactive” throughout. The Potency result in assay [8], in [9], in assay [10], in assay [11], in assay [12] and in assay [13] was “inactive” throughout. For the same molecule, the Potency result in [14], in assay [15], in assay [16], in [17] and in assay [18] was “inactive” in each case.

For `NC1=NC(S)C2N=CN=C2N1` (stereo not drawn), the molecule was called inactive in [1]. For the same molecule, the Potency result in assay [2], in assay [3], in assay [4], in assay [5], in [6] and in [7] was “inactive” throughout. Further, the Potency entry in assay [8], in assay [9], in [10], in [11], in assay [12] and in assay [13] was “inactive” each time. Further, the Potency entry in assay [14], in [15], in assay [16], in assay [17] and in [18] was “inactive” throughout.

Turning to `CCO`, the outcome in assay [19] was inactive.
